Results taken from article PMC7862700, “An all-to-all approach to the identification of sequence-specific readers for epigenetic DNA modifications on cytosine”.

Assays:
Assay in all cases: DAPPL (digital affinity profiling via proximity ligation, sequencing); 10 mM Tris-HCl pH 7.5, 50 mM NaCl, 1 mM DTT, 4% glycerol, room temperature, 30 min; GST-TFs on glutathione beads, 16-mer random dsDNA library, 0.1% formaldehyde crosslink after washing; high values mean tight binding
[1] = biological target: T1, FEV (Homo sapiens, UniProt Q99581 1-238); conditions: protein: recombinant; tags: N-terminal GST; dsDNA, one strand shown
T1 sequence: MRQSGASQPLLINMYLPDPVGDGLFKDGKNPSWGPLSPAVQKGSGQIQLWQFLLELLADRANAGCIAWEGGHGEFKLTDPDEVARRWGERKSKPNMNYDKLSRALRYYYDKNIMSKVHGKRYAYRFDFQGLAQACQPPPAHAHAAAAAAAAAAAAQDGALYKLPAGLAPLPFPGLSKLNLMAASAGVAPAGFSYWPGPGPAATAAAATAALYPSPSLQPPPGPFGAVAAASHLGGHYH
Method in brief: (§1)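 Pools of DNA-barcoded human transcription factors, expressed in yeast as GST fusions on glutathione beads and combined with a tag-only sample, were incubated with 200 nmole of a 16-mer random double-stranded DNA library. Incubation took 30 min at room temperature in Tris/NaCl/DTT/glycerol buffer and was followed by washing, 0.1% formaldehyde crosslinking, proximity ligation (BsaI/T4 ligase, 1 h, 37 °C), PCR amplification and sequencing on an Illumina NextSeq500. Binding signal is the ratio of a hexamer's read frequency for a factor to its frequency for the tag-only sample.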

[2] = biological target: ETV5 (Homo sapiens, UniProt P41161 1-510); conditions: protein: recombinant; tags: N-terminal GST; dsDNA, one strand shown
Method in brief: as §1

[3] = biological target: HSF1 (Homo sapiens, UniProt Q00613 1-529); conditions: protein: recombinant; tags: N-terminal GST; chain copies: 3; dsDNA, one strand shown
Method in brief: as §1

[4] = biological target: T2, SPIC (Homo sapiens, UniProt Q8N5J4 1-248); conditions: protein: recombinant; tags: N-terminal GST; dsDNA, one strand shown
T2 sequence: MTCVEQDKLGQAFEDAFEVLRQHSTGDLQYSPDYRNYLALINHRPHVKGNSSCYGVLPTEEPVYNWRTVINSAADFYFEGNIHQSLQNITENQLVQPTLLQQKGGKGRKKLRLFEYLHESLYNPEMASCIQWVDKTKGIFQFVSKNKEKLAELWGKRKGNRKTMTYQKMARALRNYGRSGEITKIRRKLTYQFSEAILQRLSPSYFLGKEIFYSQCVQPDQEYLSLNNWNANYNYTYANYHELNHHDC
Method in brief: as §1

[5] = biological target: ELF4 (Homo sapiens, UniProt Q99607 1-663); conditions: protein: recombinant; tags: N-terminal GST; dsDNA, one strand shown
Method in brief: as §1

[6] = biological target: T3, ELK4 (Homo sapiens, UniProt P28324-2 1-405); conditions: protein: recombinant; tags: N-terminal GST; dsDNA, one strand shown
T3 sequence: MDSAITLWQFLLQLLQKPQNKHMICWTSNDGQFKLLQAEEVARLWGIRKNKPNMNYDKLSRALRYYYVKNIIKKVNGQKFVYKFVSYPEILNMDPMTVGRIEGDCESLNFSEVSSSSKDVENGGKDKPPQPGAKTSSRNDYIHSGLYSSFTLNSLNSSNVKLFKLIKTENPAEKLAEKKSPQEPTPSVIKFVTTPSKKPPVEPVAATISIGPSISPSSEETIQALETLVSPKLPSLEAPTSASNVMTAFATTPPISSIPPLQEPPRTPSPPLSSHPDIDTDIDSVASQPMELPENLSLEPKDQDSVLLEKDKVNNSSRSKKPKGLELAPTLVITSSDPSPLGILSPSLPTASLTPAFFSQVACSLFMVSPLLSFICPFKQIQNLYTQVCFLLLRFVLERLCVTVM
Method in brief: as §1

[7] = biological target: T4, ETV2 (Homo sapiens, UniProt O00321 1-342); conditions: protein: recombinant; tags: N-terminal GST; dsDNA, one strand shown
T4 sequence: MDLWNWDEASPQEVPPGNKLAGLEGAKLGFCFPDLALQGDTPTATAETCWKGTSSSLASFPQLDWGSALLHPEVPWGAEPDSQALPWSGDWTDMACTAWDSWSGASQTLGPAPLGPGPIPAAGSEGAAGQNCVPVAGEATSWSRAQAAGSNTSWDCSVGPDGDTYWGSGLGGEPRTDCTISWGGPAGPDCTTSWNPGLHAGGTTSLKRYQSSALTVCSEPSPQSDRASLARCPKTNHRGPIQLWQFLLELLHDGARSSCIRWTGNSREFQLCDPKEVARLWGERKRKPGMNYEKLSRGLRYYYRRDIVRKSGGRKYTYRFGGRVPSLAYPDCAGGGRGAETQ
Method in brief: as §1

[8] = biological target: T5, ELF3 (Homo sapiens, UniProt P78545 1-371); conditions: protein: recombinant; tags: N-terminal GST; dsDNA, one strand shown
T5 sequence: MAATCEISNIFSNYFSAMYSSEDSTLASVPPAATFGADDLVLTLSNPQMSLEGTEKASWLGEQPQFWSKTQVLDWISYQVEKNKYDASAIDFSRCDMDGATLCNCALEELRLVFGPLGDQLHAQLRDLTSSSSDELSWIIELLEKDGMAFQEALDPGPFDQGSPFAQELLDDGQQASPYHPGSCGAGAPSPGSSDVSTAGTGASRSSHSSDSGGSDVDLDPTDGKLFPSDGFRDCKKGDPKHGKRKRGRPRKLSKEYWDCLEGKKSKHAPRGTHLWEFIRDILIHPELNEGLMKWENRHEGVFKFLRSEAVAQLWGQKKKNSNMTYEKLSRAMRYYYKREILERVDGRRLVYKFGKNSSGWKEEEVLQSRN
Method in brief: as §1

[9] = biological target: CRX (Homo sapiens, UniProt O43186 1-299); conditions: protein: recombinant; tags: N-terminal GST; dsDNA, one strand shown
Method in brief: as §1

[10] = biological target: ETV1 (Homo sapiens, UniProt P50549 1-477); conditions: protein: recombinant; tags: N-terminal GST; dsDNA, one strand shown
Method in brief: as §1

ETV1, sequence (P50549 whole entry): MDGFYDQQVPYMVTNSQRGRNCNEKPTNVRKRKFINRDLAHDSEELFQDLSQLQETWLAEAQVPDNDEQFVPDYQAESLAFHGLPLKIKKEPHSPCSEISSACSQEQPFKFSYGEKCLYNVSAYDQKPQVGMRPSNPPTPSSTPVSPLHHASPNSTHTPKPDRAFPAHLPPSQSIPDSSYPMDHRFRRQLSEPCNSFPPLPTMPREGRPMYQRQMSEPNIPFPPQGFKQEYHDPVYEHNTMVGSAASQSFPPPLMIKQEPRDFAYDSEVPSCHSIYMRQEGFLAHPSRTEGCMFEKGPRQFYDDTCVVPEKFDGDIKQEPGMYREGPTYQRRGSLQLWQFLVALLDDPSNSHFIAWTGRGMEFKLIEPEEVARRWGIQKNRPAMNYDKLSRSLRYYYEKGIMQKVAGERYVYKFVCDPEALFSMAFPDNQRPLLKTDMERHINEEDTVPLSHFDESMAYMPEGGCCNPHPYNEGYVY
HSF1, sequence (Q00613 whole entry): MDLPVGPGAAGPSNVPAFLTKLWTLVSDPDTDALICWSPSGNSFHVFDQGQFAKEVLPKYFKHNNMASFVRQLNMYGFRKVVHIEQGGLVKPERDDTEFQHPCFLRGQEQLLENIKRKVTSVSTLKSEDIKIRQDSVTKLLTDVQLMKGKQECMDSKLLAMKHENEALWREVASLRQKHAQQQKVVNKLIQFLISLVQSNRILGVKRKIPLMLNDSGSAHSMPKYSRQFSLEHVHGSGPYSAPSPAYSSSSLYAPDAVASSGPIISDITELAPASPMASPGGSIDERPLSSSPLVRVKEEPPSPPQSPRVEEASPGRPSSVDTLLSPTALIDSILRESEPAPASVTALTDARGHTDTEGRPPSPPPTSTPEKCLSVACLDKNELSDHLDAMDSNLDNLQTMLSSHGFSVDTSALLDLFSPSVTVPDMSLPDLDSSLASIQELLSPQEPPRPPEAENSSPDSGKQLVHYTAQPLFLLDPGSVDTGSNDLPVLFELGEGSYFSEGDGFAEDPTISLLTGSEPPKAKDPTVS
ELF4, sequence (Q99607 whole entry): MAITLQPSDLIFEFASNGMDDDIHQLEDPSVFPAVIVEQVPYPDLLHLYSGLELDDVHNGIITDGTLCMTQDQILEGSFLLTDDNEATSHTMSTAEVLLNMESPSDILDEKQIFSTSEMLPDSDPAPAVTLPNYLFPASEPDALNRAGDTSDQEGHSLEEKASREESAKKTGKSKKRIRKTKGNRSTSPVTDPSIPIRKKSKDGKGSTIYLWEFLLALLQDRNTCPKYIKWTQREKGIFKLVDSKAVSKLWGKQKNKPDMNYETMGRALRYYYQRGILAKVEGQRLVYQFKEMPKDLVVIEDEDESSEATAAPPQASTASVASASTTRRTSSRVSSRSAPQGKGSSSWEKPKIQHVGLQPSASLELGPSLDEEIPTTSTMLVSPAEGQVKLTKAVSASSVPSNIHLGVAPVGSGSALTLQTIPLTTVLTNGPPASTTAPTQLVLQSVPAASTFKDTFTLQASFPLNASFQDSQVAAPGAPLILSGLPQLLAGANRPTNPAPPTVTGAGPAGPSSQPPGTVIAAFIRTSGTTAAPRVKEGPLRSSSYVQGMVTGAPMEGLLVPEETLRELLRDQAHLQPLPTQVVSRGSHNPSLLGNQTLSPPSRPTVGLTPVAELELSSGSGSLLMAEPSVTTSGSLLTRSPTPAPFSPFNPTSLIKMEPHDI
CRX, sequence (O43186 whole entry): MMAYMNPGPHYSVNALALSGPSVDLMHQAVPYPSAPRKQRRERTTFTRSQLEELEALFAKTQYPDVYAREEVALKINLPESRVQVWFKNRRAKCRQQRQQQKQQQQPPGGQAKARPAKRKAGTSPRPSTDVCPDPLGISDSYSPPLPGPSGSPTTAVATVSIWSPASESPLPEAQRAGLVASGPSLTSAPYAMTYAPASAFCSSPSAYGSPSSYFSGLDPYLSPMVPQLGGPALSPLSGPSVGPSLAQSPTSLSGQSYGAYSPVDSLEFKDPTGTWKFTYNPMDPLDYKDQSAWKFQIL
ETV5, sequence (P41161 whole entry): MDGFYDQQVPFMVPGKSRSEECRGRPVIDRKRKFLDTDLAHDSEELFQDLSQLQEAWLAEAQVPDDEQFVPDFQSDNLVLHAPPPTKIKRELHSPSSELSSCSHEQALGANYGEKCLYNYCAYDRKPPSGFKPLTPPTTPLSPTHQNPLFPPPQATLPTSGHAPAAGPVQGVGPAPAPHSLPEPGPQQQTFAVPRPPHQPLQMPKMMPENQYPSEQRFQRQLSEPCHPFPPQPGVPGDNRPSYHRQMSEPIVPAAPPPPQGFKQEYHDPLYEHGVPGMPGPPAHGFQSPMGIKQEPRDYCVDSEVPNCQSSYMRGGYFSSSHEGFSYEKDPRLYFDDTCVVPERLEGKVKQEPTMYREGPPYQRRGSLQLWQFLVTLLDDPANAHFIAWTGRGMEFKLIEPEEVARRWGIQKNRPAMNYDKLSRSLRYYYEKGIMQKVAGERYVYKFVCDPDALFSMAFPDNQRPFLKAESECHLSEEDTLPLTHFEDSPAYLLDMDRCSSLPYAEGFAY

GTCTCC
binding signal [1]: 1.53 fold enrichment (6-mer frequency, TF over GST control)
binding signal [2]: 1.46 fold enrichment (6-mer frequency, TF over GST control)
binding signal [3]: 1.15 fold enrichment (6-mer frequency, TF over GST control)
binding signal [4]: 1.32 fold enrichment (6-mer frequency, TF over GST control)
binding signal [5]: 1.43 fold enrichment (6-mer frequency, TF over GST control)
binding signal [6]: 1.46 fold enrichment (6-mer frequency, TF over GST control)
binding signal [7]: 1.38 fold enrichment (6-mer frequency, TF over GST control)
binding signal [8]: 1.46 fold enrichment (6-mer frequency, TF over GST control)
binding signal [9]: 1.04 fold enrichment (6-mer frequency, TF over GST control)
binding signal [10]: 1.37 fold enrichment (6-mer frequency, TF over GST control)
